Screens as filed in PubChem BioAssay.
Hits are enriched below; roughly 2.3% of the tested compounds scored in any of these assays.
Pf Dd2 growth: P. falciparum Dd2 growth inhibitors, primary screen, SYBR Green fluorescence, single dose replicates | 2.3% of 94,000 active | 72 h; hits give low values | activity change, % at 10 µM; in the data active means activity change below about -80%
C diff growth: C. difficile growth inhibitors, primary screen, HTS; Clostridium difficile clinical isolate growth, OD600, 24 h; hits give low values; 0.25% of 86,000 active; growth activity, negative = inhibition, % at 16 µg/mL (by protocol);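 active means mean growth activity at or below -80% and every replicate also at or below -80%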;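 further: 0% = DMSO wells and -100% = levofloxacin 16 µg/mL wells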
The depositor's hits bear a star; ? = inconclusive; . = no result given.

SMILES	Pf Dd2 growth	C diff growth
C[C@@H]1CCCCO[C@H](CN(C)C(=O)Nc2ccc(C(F)(F)F)cc2)[C@@H](C)CN([C@@H](C)CO)C(=O)c2cc(NC(=O)Nc3ccccc3)ccc2O1	-85*	-6
Cc1noc(C)c1NC(=O)Nc1ccc2c(c1)CC(=O)N([C@H](C)CO)C[C@@H](C)[C@@H](CN(C)C(=O)Nc1ccc(C(F)(F)F)cc1)O2	18	-4
C/C=C/c1ccc2c(c1)O[C@H](CN(C)CC1CC1)[C@H](C)CN([C@H](C)CO)S2(=O)=O	-20	3
COCCOC(=O)N1C(=O)[C@@]2(c3cc(C#CCC(C(=O)OC)C(=O)OC)ccc31)[C@H](C(=O)N1CCc3cc(OC)c(OC)cc3C1)[C@H]1C(=O)O[C@H](c3ccccc3)[C@H](c3ccccc3)N1[C@@H]2c1ccc(O)cc1	.	-2
CCCN1C[C@@H](C)[C@@H](OC)CN(C)C(=O)c2ccc(NC(=O)Nc3ccccc3F)cc2OC[C@@H]1C	-24	.
COc1ccc2c3c(n(C)c2c1)[C@@H](CO)N(Cc1ccc(F)cc1)CC31CCN(CC2CC2)CC1	-86*	0
C[C@@H]1CN([C@@H](C)CO)C(=O)c2cc(NC(=O)Nc3ccc(F)cc3)ccc2O[C@@H](C)CCCCO[C@@H]1CN(C)CC1CCCCC1	?	1
COc1ccc(S(=O)(=O)N(C)C[C@@H]2Oc3cc(-c4ccccc4OC)ccc3S(=O)(=O)N([C@H](C)CO)C[C@H]2C)cc1	-87*	2
O=C(C[C@H]1C[C@H]2c3cc(NC(=O)Nc4ccc(F)cc4)ccc3O[C@H]2[C@@H](CO)O1)NCC(F)(F)F	3	-1
CC(=O)N(C)C[C@@H]1Oc2ncc(C#Cc3cccnc3)cc2C(=O)N([C@@H](C)CO)C[C@H]1C	24	10
COc1ccc2c3c(n(C)c2c1)[C@@H](CO)N(C(=O)Nc1ccc(F)cc1)CC31CCN(C(=O)c2ccc3c(c2)OCO3)CC1	-71	0
CCCC#Cc1cnc2c(c1)C(=O)N([C@@H](C)CO)C[C@@H](C)[C@@H](CN(C)CCC)O2	-62	0
C[C@H]1CN([C@@H](C)CO)C(=O)c2cc(C#CCc3ccccc3)cnc2O[C@@H]1CN(C)CC1CCCC1	-88*	-1
COc1ccc(S(=O)(=O)Nc2ccc3c(c2)C(=O)N([C@@H](C)CO)C[C@H](C)[C@@H](CN(C)Cc2ccc(C(=O)Nc4ccccc4N)cc2)O3)cc1	-56	-5
Cc1ccc(-c2ccc([C@H]3[C@@H](CO)N4CCCCN(C(=O)Nc5cccc(F)c5)C[C@@H]34)cc2)cc1	21	16
c1ccc(CN2C[C@@H]3N[C@H](C2)C3c2ccc(-c3ccccc3)cc2)cc1 (stereo partly specified)	21	-6
COc1ccc2c3c([nH]c2c1)[C@H](CO)N(C(=O)Cc1ccccc1)CC31CCN(C)CC1	-14	0
C[C@H](CO)N1C[C@H](C)[C@H](CN(C)Cc2cncnc2)Oc2cc(/C=C/c3ccccc3)ccc2S1(=O)=O	-45	1
C[C@H](C(=O)N(C)C[C@@H]1OCc2ccccc2-c2c(n(C)c3ccccc23)C(=O)N([C@@H](C)CO)C[C@@H]1C)c1ccccc1	-83*	-6
COc1ccc2c3c(n(C)c2c1)[C@H](CO)N(Cc1ccccc1OC)CC31CN(CC2CC2)C1	-49	11
C[C@@H]1CN([C@H](C)CO)C(=O)c2cccc(NC(=O)NC3CCCCC3)c2O[C@H]1CN(C)Cc1ccncc1	-8	-2
Cc1ccccc1-c1ccc([C@H]2[C@@H](CO)N3CCCCN(C(=O)Nc4cccc(F)c4)C[C@@H]23)cc1	23	10
N#C[C@@H]1[C@@H](c2ccc(C#CC3CC3)cc2)[C@H](CO)N1S(=O)(=O)c1ccccc1	-64	0
C[C@@H]1CN([C@@H](C)CO)C(=O)c2cc(C#Cc3ccccc3F)cnc2O[C@@H]1CN(C)C(=O)C1CC1	-7	.
C[C@H](CO)N1C[C@H](C)[C@H](CN(C)CC2CCCCC2)OCCCC[C@H](C)Oc2ccc(NC(=O)Nc3ccc(F)cc3)cc2C1=O	-87*	-9
SMILES	Pf Dd2 growth	C diff growth
C[C@H](CO)N1C[C@H](C)[C@@H](CN(C)C(=O)C2CCCCC2)OCCCC[C@H](C)Oc2ccc(NC(=O)Nc3cccc4ccccc34)cc2C1=O	-6	0
CO[C@@H]1CN(C)C(=O)c2ccc(NC(=O)Nc3ccccc3F)cc2OC[C@@H](C)N(CCC(F)(F)F)C[C@H]1C	-85*	6
COc1cccc(C#Cc2ccc([C@@H]3[C@@H](C#N)N(C(=O)C4CCC4)[C@@H]3CO)cc2)c1	-29	15
COc1cccc(CNC(=O)C[C@H]2C=C[C@@H](NC(=O)C3CCOCC3)[C@H](CO)O2)c1	-4	1
C[C@@H]1CN([C@@H](C)CO)C(=O)c2cccc(NC(=O)c3ccc(-c4nccs4)cc3)c2O[C@@H]1CN(C)C(=O)Nc1cccc2ccccc12	-86*	5
O=C(Nc1ccccc1)N1CCCCN2[C@H](CO)[C@H](c3ccc(C#Cc4ccccc4)cc3)[C@@H]2C1	-77	-24
CN(C)CC(=O)N1[C@H](C#N)[C@H](c2ccc(-c3ccccc3F)cc2)[C@H]1CO	33	3
C[C@@H]1CN([C@H](C)CO)C(=O)c2c(c3ccccc3n2C)-c2ccccc2CO[C@@H]1CN(C)C(=O)N[C@H](C)c1ccccc1	-30	-5
C[C@@H]1CN([C@H](C)CO)C(=O)Cc2cc(N(C)C)ccc2O[C@H]1CN(C)C(=O)Nc1ccc(C(F)(F)F)cc1	0	0
C[C@@H]1CN([C@@H](C)CO)C(=O)c2cc(NC(=O)C3CCCCC3)ccc2O[C@@H](C)CCCCO[C@@H]1CN(C)S(=O)(=O)c1ccc(Cl)cc1	-81*	0
C[C@H](C(=O)N(C)C[C@H]1OCc2ccccc2-c2c(n(C)c3ccccc23)C(=O)N([C@H](C)CO)C[C@@H]1C)c1ccccc1	-51	26
C[C@@H]1CN([C@H](C)CO)C(=O)c2cccc(NC(=O)c3ccc(-c4nccs4)cc3)c2O[C@H]1CN(C)Cc1ccc(-c2ccccc2)cc1	-82*	-8
COCC(=O)Nc1ccc2c(c1)C(=O)N(C)C[C@@H](OC)[C@@H](C)CN(Cc1cccc(F)c1)[C@H](C)CO2	-15	.
CC(C)NC(=O)Nc1ccc2c(c1)C(=O)N([C@H](C)CO)C[C@@H](C)[C@@H](CN(C)Cc1ccccc1)OCCCC[C@@H](C)O2	31	4
Cc1ccc(S(=O)(=O)N(C)C[C@H]2OCCCC[C@H](C)Oc3ccc(NC(=O)Nc4ccc5c(c4)OCO5)cc3C(=O)N([C@@H](C)CO)C[C@@H]2C)cc1	-72	.
O=C(Nc1ccc(F)cc1)N1CCCCN2[C@H](C1)[C@@H](c1ccc(-c3cccc(F)c3)cc1)[C@@H]2CO	11	50
COc1ccc(CN(C)C[C@@H]2OCCCC[C@@H](C)Oc3ccc(NC(=O)Nc4ccc(C(F)(F)F)cc4)cc3C(=O)N([C@H](C)CO)C[C@@H]2C)cc1	37	0
C[C@@H]1CCCCO[C@@H](CN(C)CC2CCCCC2)[C@H](C)CN([C@@H](C)CO)C(=O)c2cc(NC(=O)Nc3ccc(C(F)(F)F)cc3)ccc2O1	-64	-61
Cc1ccc(-c2ccc([C@@H]3[C@H](CO)N4CCCCN(C(=O)Nc5cccc(F)c5)C[C@@H]34)cc2)cc1	-42	-98*
CO[C@@H]1CN(C)C(=O)c2ccc(NC(=O)Nc3ccccc3Cl)cc2OC[C@@H](C)N(C)C[C@H]1C	-87*	.
